Source: PubChem BioAssay
A selection: hits, their analogues and other compounds. The true share with any hit is near 0.74%.
LANA DNA inh: blocks KSHV LANA C-terminal domain binding to DNA; MBP-C-LANA/FAM-LBS DNA binding, fluorescence polarization; inhibition, % at 9 µM; 340,000 compounds, 0.078% hits;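 active means highest replicate inhibition at or above 60% at 9 µM, even if other replicates fall short; inactive means all replicates below 60% inhibition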;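 further: 0% = neutral control wells and 100% = 4 µM acridine orange control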
E coli Lon inh: inhibitors of E. coli Lon protease; P0A9M0; purified E. coli Lon protease, fluorescence polarization; inhibition, % at 7.94 µM; 360,000 compounds, 0.42% hits; AID 602123; in the data active means inhibition above about 13%, passing the limit was not always enough;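 further: 0% = enzyme with probe and DMSO and 100% = no enzyme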
RTF Ca sens inh: cardiac RTF calcium desensitization; P19429+P45379; IANBD-labeled cardiac RTF, Ca2+ fluorescence; inhibition, % at 7.15 µM; 340,000 compounds, 0.12% hits;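 active means inhibition above the mean inhibition of all tested compounds plus 3 SD, cut at about 17% in these data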;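 further: assay run at fixed EC70 calcium of 1.6 mM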
RTF Ca sens act: increases calcium sensitivity of human cardiac regulated thin filaments. AID 493008. IANBD-labeled TnC RTF fluorescence at EC20 calcium; 0% EC20 calcium, 100% full calcium. 340,000 compounds, 0.24% hits. P19429+P45379. activation, % at 7.2 µM;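 active means activation above the mean over all tested compounds plus 3 SD, cut at about 30% in these data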;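 further: rise in fluorescence read as greater calcium sensitivity of cardiac thin filaments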
Keap1-Nrf2 PPI: inhibitors of human Keap1-Nrf2 protein-protein interaction; Q14145; Keap1 Kelch-Nrf2 peptide fluorescence polarization, 1536-well; inhibition, % at 9.4 µM; 340,000 compounds, 0.15% hits; in the data active means inhibition above about 12%;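 further: human Keap1 Kelch domain with fluorescein labeled Nrf2 9mer peptide probe; 0% = neutral control wells and 100% = peptide positive control; higher means more block of Keap1 binding to Nrf2 peptide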
Target sequence (Q14145 whole entry, looked up, the tested form may be a part): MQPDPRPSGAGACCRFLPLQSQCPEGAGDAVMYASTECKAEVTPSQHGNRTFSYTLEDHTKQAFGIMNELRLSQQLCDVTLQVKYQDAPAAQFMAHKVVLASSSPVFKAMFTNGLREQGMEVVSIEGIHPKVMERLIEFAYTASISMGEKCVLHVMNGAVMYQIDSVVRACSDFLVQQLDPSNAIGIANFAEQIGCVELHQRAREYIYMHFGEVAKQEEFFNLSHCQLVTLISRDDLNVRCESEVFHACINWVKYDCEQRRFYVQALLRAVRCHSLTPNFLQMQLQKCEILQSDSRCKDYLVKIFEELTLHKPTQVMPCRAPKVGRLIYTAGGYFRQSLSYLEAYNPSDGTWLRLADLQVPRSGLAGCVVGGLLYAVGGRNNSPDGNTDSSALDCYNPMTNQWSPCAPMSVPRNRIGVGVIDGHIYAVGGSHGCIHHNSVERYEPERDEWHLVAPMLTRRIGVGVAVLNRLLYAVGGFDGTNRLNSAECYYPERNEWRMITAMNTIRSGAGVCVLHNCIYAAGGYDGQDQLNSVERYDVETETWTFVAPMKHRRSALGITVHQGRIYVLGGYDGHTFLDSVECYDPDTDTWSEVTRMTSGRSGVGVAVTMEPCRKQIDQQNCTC
E coli Lon conf: confirmation of E. coli Lon protease inhibitors; shares compounds with E coli Lon inh; purified E. coli Lon, fluorescence polarization; inhibition, % at 7.94 µM; 1,400 compounds, 31% hits; AID 602230; in the data active means inhibition above about 16%;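 further: 0% = enzyme with probe and DMSO and 100% = no enzyme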
* hit, by the source's call; · = no result shown.

SMILES	LANA DNA inh	E coli Lon inh	RTF Ca sens inh	RTF Ca sens act	Keap1-Nrf2 PPI	E coli Lon conf
COC(=O)[C@H](Cc1ccccc1)NC(=O)Cn1cnc(C(=O)Nc2ccc(C)c(C)c2)n1	4	1	0	-2	-6	·
CCN(CC)CCNc1ccc(CO)c2oc3ccccc3c(=O)c12	·	-18	·	·	·	·
O=C(C1CCC(=O)N(C2CC2)C1)N(CCO)Cc1ccccc1 (configuration not stated)	0	47*	-5	-4	-5	0
O=C(C1CCN(S(=O)(=O)c2c(Cl)cccc2Cl)CC1)N1CCCCCCC1	0	18*	-10	0	5	-4
COc1ccc(/C=C\C(=O)NCc2ccc3c(c2)cc(C)n3C)cc1OC	0	25*	-7	-2	-3	-11
O=C1NC(=S)CN1c1ccccc1	0	33*	0	2	-2	16
CCCCc1ncc(CN2CCC(n3nccc3NC(=O)c3ccccc3Cl)CC2)[nH]1	-1	19*	-7	1	-3	6
Cc1ccc(F)c(C(=O)N2CCCC(C)(C(=O)NS(=O)(=O)C3CC3)C2)c1F (configuration not stated)	·	-8	·	·	·	·
O=C1C=CC(=Nc2ccc3c(c2)Cc2cc(F)ccc2-3)O1	1	-9	-5	-10	-4	·
N#Cc1c(N)sc(=S)c2c1CCCC2	5	16*	-8	7	0	13
CCC(c1nnc(SC(C)C(=O)NC2CC2)n1-c1ccc(OC)cc1)N(C)C (configuration not stated)	1	19*	-3	4	2	4
N#CC1=C(N)SC(N)=C(C#N)C1c1ccnc2ccccc12	-6	-203	-18	6	-40	·
Cc1cc2cc(CNC(=S)Nc3ccc(OC(F)(F)F)cc3)ccc2n1C	0	19*	12	-2	3	19*
COc1ccc(OC)c(S(=O)(=O)N2CCC(C(=O)NCC3CCCO3)CC2)c1 (configuration not stated)	-1	32*	8	3	-3	15
Cc1ccc(C2=NN(C(=O)CCCC(=O)O)C(c3ccco3)C2)cc1 (configuration not stated)	0	19*	-5	1	0	-4
O=C(CN1C(=O)NC2(CCCCC2)C1=O)N1CCN(S(=O)(=O)c2ccc(Cl)s2)CC1	0	19*	-6	0	-1	-7
CCOC(=O)/C(=C/c1ccc(OC(=O)c2ccncc2)cc1)C(C)=O	-2	1	-6	-2	0	·
CN(Cc1ccccc1)C(=O)Cn1nnc(-c2ccccc2)c1COc1ccc2ccccc2c1	·	-1	·	·	·	·
CCCC(c1nnnn1CCOC)N1CCN(C(=O)c2ccco2)CC1 (configuration not stated)	-1	29*	-3	2	1	-7
O=[N+]([O-])c1cccc(SSc2cccc([N+](=O)[O-])c2)c1	-1	-2	3	-2	-3	·
CSCC(C)N1CCC(Oc2cccc(C(=O)NCc3ccccn3)c2)CC1 (configuration not stated)	9	17*	-13	4	5	-319
COC(=O)c1ccc(N=NN2CCOCC2)cc1	0	4	-8	-1	-1	·
CC1=CC2=NC(=O)/C(=C\c3cc(C)n(-c4cccc(Cl)c4)c3C)C(=N)N2O1	0	1	-11	-6	-2	·
CSc1ccc(C2C(C(=O)c3ccco3)=C(O)C(=O)N2c2nnc(SC)s2)cc1 (configuration not stated)	4	41*	-27	24	1	49*
O=C1c2ccccc2C(=O)c2c1cccc2N1CCCC1	0	2	7	2	-3	·
SMILES	LANA DNA inh	E coli Lon inh	RTF Ca sens inh	RTF Ca sens act	Keap1-Nrf2 PPI	E coli Lon conf
COc1ccc(N/C=C2\CCOC2=O)cc1	-2	3	1	2	1	·
CCN(C(=O)COC(=O)c1cc(-c2cccc3ccccc23)nc2ccccc12)C1CCS(=O)(=O)C1 (configuration not stated)	0	40*	6	6	-1	18*
CCOC(=O)[C@]12CCC=C1N(Cc1ccco1)C(=O)[C@H](CC(=O)N1CCCC1)C2	·	-4	·	·	·	·
c1ccc(Nc2cccc3ccccc23)cc1	2	4	-6	10	-1	·
O=C(O)c1csc(-c2ccc(Cl)cc2)n1	-1	16*	3	2	-1	-1
NC(=O)c1cc2ccccc2oc1=NCc1ccccc1	-1	4	-7	-2	-2	·
COc1ccc2c(/C=C/c3cc[n+](C)cc3)c[nH]c2c1	-17	-92	-17	8	-13	·
CC(C)CC(NC(=O)OC(C)(C)C)C(=O)O (configuration not stated)	-1	19*	-15	2	-2	-6
COCCn1c(N)c(N(Cc2ccccc2)C(=O)C2=COCCO2)c(=O)[nH]c1=O	0	29*	-9	-3	1	6
CCOC(=O)N1CCN(Cc2ccccc2F)CC1	0	-2	-1	0	0	·
CCCCCCCCC(c1nc2ccccc2[nH]1)N1CCN=C(c2ccccc2)C1=O (configuration not stated)	·	-2	·	·	·	·
O=C1c2ccccc2C(=O)N1Cc1ccc2c(c1)OCO2	-1	-1	-3	-9	-3	·
COCCNC(=O)C1CCCN(C(=O)c2nc3ccccc3s2)CC1 (configuration not stated)	·	6	·	·	·	·
O=C1c2cccc3c([N+](=O)[O-])ccc(c23)C(=O)N1c1ccccn1	1	27*	4	-2	-2	20*
O=C(c1ccccc1Cl)N(Cc1ccc(Cl)c(Cl)c1)N1C(=O)CCCC1=O	1	18*	-3	7	-1	5
CC(C)c1[nH]nc2c1C1(CCN(Cc3ccccc3)CC1)C(C#N)=C(N)O2	4	30*	-18	6	-5	-9
CCC(=O)n1nc(-c2ccc(Cl)cc2)nc1SC	0	-1	5	-1	3	·
Cc1c2ccccc2nc2c(F)c(NC(C)C)c(F)c(F)c12	8	107*	-31	17	-1	194*
CC(=O)Nc1ccc(-c2ccnc3c2CC(C(=O)Nc2cccc(N(C)C)c2)O3)cc1 (configuration not stated)	·	1	·	·	·	·
COc1cc(CN2C[C@@H](CO)O[C@@H](n3cnc4c(NC(C)C)ncnc43)C2)cc(OC)c1OC	·	3	·	·	·	·
C=CCN1C=C2C(=O)C(C)(OC(=O)c3ccc(OC)cc3)C(=O)C(c3ccco3)=C2C=C1CCCC (configuration not stated)	-2	41*	-20	-4	0	9
O=C1[C@H]2[C@@H](c3ccccc3)N[C@]3(CCCN(Cc4ccc(Br)cc4)C3=O)[C@H]2C(=O)N1Cc1ccccc1	·	-3	·	·	·	·
Cc1cc2cc(CNS(=O)(=O)c3ccccc3)ccc2n1C	-2	31*	-7	-2	2	20*
Cc1ccc2nc(N3CCN(c4ccccc4)CC3)c(C=O)c(=O)n2c1	1	8	2	3	2	·
